# Screening results deposited in PubChem by National Center for Advancing Translational Sciences (NCATS).
# B2AR arrestin = beta2AR (human) beta-arrestin recruitment activity. P07550. actives 0.02% (n = 330,000). Potency, µM (top dose mostly 46.1 µM), inactives show at the top dose activation, actives largely listed as activators. beta-arrestin recruitment to beta2AR, cell-based reporter; active = well fitted activation curve with a large enough effect; inconclusive = small, poorly fitted or top-dose-only effect;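 note: potency is the fitted concentration of half-maximal effect; 0% = DMSO controls and full agonism = EC100 isoproterenol or metaproterenol; nearly all actives have a fitted effect of over 65% in size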
# DRD3 antagonist = D3 dopamine receptor (human) antagonism; actives 2.5% (n = 360,000); D3R cells, DiscoveRx beta-arrestin luminescence, antagonist mode; active compounds read low; P35462; max response, negative = inhibition, %; AID 652054; in the data active = max response below about -50%; inconclusive = no clear call, values can overlap the other calls; note: % is set by controls: 0 for no effect and ±100 for the full control effect
# Target sequence (P35462 whole entry, looked up): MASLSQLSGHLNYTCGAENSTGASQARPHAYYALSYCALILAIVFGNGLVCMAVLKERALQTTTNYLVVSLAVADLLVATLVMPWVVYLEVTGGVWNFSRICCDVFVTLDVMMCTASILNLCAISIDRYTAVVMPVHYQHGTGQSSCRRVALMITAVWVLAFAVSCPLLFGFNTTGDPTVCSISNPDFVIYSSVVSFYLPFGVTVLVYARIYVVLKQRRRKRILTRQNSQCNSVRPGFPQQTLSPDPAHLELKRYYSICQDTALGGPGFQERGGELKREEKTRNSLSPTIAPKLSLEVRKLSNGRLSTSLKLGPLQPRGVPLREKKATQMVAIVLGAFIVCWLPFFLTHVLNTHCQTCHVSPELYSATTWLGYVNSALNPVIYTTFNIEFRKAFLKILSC
#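 Cells plated overnight at 1500 cells/well, then exposed to library compounds with dopamine controls for 90 minutes at 37 degrees C. DiscoveRx reagent added for 30–60 minutes at room temperature; luminescence read, quantitative HTS format.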
# DRD3 agonist = agonists of human D3 dopamine receptor. max activation, %. D3R DiscoveRx beta-arrestin cells, luminescence, 90 min. P35462. actives 0.58% (n = 410,000); in the data active = max activation above about 30%; note: 0% is about no effect
#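 Agonist-mode cell screen: cells plated at 1500/well and incubated overnight at 37 °C, then exposed to library compounds for 90 min at 37 °C. Detection reagent was added for 30–60 min at room temperature, and luminescence was read.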
# Giardia kill = Giardia lamblia killing; Giardia lamblia trophozoite viability; activity change, % at 7.66 µM, hits read low; actives 0.15% (n = 340,000); in the data active = activity change below about -80%; inconclusive = between about -30% and that limit;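 note: parasites exposed to compound for two days anaerobically before the ATP read; % is set by controls: 0 for no effect and ±100 for the full control effect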
#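 Trophozoite viability was measured as ATP-dependent luminescence, read 15-30 min after reagent addition. Before that, parasites at 100 cells/well were exposed to compounds for 48 h, anaerobically, at 37 deg C.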
# The depositor's hits bear a star; ? = inconclusive; . = no result given. Most compounds without a hit are left out; they make up all but 2.8% or so of the library.
SMILES,B2AR arrestin,DRD3 antagonist,DRD3 agonist,Giardia kill
COc1cccc(C2=CC(c3ccc(OC)c(OC)c3OC)n3ncnc3N2)c1 (stereo unspecified),.,.,-13,.
CC1=C(C#N)C(c2ccccc2)C2=C(N1)c1ccccc1C2=O (stereo unspecified),0%,-18,-10,-4
Cc1c(N=C2C=CC(=O)c3ccccc32)c(=O)n(-c2ccccc2)n1C,0%,-55*,-11,7
C=CCn1c(Cc2ccccc2)nc2c(cnn2-c2ccccc2)c1=O,-1%,30,39*,-11
N#C/C(=C(/O)COC(=O)c1ccc(Cl)c(S(=O)(=O)N2CCOCC2)c1)c1nc2ccccc2[nH]1,0%,9,5,-19
O=C(Nc1sc2c(c1C(=O)O)CCC2)c1ccccc1,0%,-52*,-3,-25
C=C1CSc2nc3ccccc3c(=O)n21,.,-55*,7,-4
COc1ccc(C(CNC(=O)COc2ccccc2)N2CCCCC2)cc1 (stereo unspecified),-1%,-116*,-29,21
Cc1ccc(-n2ncc3c(NCCC4=CCCCC4)ncnc32)cc1C,.,.,-3,.
CSc1nc(=O)n(-c2ccccc2)c(C)c1C(C)=O,0%,17,34*,4
Cc1cc(OCC(O)CN2CCN(c3ccccn3)CC2)cc(C)c1Cl (stereo unspecified),0%,-3,51*,-21
Nc1ccc(N)c([N+](=O)[O-])c1,.,.,-29,.
NC(=O)[C@H]1O[C@@H](O)[C@H](O)[C@@H](O)[C@@H]1O,.,.,-6,.
Cc1ccccc1C(=O)N1CC(=O)Nc2ccc(Cl)cc2C1c1ccccc1 (stereo unspecified),.,.,7,.
COc1ccc(-c2nc(NC(C)=O)sc2-c2ccc(OC)cc2)cc1,0%,-24,0,-4
O=C(/C=C/c1cccc([N+](=O)[O-])c1)c1ccc([N+](=O)[O-])o1,.,-137*,-63,9
O=C(Nc1ccccc1)N1C2CCC1CC(O)(c1cccnc1)C2 (stereo unspecified),-1%,-15,-13,-3
CC1CCN(C(=O)c2[nH]cnc2C(=O)N[C@@H](C)C(=O)OC(C)(C)C)CC1,0%,-52*,-4,5
COc1ccc2c(c1)c1c(c(=O)n(-c3cccc(C)c3)c(=O)n1CC(=O)NCc1ccc(C)cc1)n2C,.,.,5,.
CCOC(=O)c1ccc(NC(=O)Nc2ccc3snnc3c2)cc1,.,.,-6,.
CC(=O)Nc1ccc(OC(C)=O)cc1,.,.,-8,.
O=C(Nc1ccc(NC(=O)c2ccc(Cl)c(S(=O)(=O)N3CCOCC3)c2)cc1)c1ccccc1,0%,-5,4,-14
Cc1ccc(C(=O)Nc2nnc(SCC(=O)N3CCCc4ccccc43)s2)cc1,0%,-16,-5,-125*
O=C1C(SCCO)=C(SCCO)C(=O)c2ccccc21,-2%,-136*,-67,3
c1coc(-c2nnc3sc(Cc4cccs4)nn23)c1,0%,-4,8,-4
SMILES,B2AR arrestin,DRD3 antagonist,DRD3 agonist,Giardia kill
Cc1nc2c(C(=O)NC(C)c3ccccc3)cnn2c(C)c1Cc1ccccc1 (stereo unspecified),.,.,-5,.
CCC1=Nc2cc(C(=O)N3CCC(C)CC3)ccc2Sc2ccc(C)cc21,.,.,-17,.
CCOC(=O)C1CCN(Cc2ccc(Cl)c(Cl)c2)CC1,0%,-85*,-38,0
CC1CCCCN1CCCNC(=O)c1ccc(Br)cc1 (stereo unspecified),-1%,-65*,-31,-4
COc1ccc(CNC(=O)CN2C(=O)c3ccccc3C2=O)cc1,0%,1,3,18
Cc1cc(=O)[nH]c2nnc(SCC(=O)NC(C)(C)C)n12,.,.,-8,.
CCOCCCN1C(=O)c2[nH]nc(-c3ccccc3O)c2C1c1ccc(CC)cc1 (stereo unspecified),.,.,-7,.
CCCCCc1nn2cc(-c3ccccc3)nc2s1,.,.,37*,.
Nc1c(CC(=O)O)cccc1C(=O)c1ccc(Br)cc1,.,.,3,.
CC(C(=O)NCC1CCCCC1)N1CCc2ccccc2C1 (stereo unspecified),0%,-77*,-11,-16
CCN(CC)c1ccc(C=Nc2ccccc2)c(O)c1,0%,-54*,-3,4
